D1 potentiator – potentiators of human D1 dopamine receptor; P21728; HEK293 TREx D1 cells, calcium flux, dopamine EC20 potentiation; potentiation, % at 10 µM; 360,000 compounds, 0.036% hits; in the data active means potentiation above about 30%; further: 0% is about no effect
Target sequence (P21728 whole entry, looked up): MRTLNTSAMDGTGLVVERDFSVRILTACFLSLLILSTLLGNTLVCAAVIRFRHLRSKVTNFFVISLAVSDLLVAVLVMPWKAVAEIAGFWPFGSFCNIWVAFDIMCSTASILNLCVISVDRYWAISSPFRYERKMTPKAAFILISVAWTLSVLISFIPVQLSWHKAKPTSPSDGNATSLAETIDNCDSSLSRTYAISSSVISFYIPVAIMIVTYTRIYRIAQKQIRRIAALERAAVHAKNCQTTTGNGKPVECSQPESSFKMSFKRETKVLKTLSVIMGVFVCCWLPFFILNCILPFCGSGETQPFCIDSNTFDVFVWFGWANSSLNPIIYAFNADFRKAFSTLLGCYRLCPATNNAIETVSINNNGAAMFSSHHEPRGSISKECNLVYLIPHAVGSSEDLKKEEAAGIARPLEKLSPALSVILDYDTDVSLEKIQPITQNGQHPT
TRHR enhancer – allosteric enhancers of human TRH receptor | TRHR cells, fluo-8 calcium fluorescence, EC20 TRH enhancement | enhancement, % at 2 µM | AID 493056 | 360,000 compounds, 0.66% hits | P34981; in the data active means enhancement above about 30%; further: 0% is about no effect
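Enhancer read-out: after compound pinning and an initial kinetic agonist-mode read, an EC20 of TRH (10 nM final) was injected and fluo-8 calcium signal (Ex 480/Em 530) followed at 1 s/cycle for 100 cycles in TRHR-expressing cells.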
D1 agonist – agonists of human D1 dopamine receptor; P21728; HEK293 T-REx D1 cells, calcium flux, agonist mode; activation, % at 2 µM; 360,000 compounds, 1% hits; further: 0% is about no effect
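Inducible HEK293 T-REx D1 cells, force-coupled to calcium signalling, were plated at 4000 cells/well with tetracycline and held overnight at 30 C. After no-wash calcium dye loading, compound-evoked calcium rise over 180 s flagged agonists.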
D1 antagonist – human D1 dopamine receptor antagonism. P21728. HEK293 TREx D1 cells, calcium flux, dopamine EC80; hits give low values. activity change, negative = inhibition, % at 10 µM. AID 504652. 360,000 compounds, 3.2% hits; in the data active means activity change below about -30%; further: on the % scale 0 is the no-effect control and ±100 the full control effect
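Kinetic fluorescence of a calcium dye serves as the read-out. D1-expressing Hek293 Trex cells, induced overnight at 30 C, are exposed to compound for 180 s before an EC80 dopamine addition, then read 180 s further.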
TRHR agonist – TRH receptor (human) agonism. P34981. TRHR cells, calcium flux fluo-8, FDSS agonist mode. activation, % at 2 µM. 360,000 compounds, 0.18% hits; further: 0% is about no effect
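Fluo-8-loaded TRHR cells; 10 s baseline, compound added, kinetic Ca2+ fluorescence read 1/s, agonist mode.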
An asterisk follows results filed as active; x = no result given; ! = a repeat was not active. This is a sample that favours compounds with a hit; in the whole collection about 4.7% have one here. Unless noted, no stated cut-off is given here; in the data, active means activation above about 30%; inactive means the rest.

SMILES	D1 potentiator	TRHR enhancer	D1 agonist	D1 antagonist	TRHR agonist
Cc1cc(C)c(S(=O)(=O)N2CCCC(C(=O)NCc3ccccn3)C2)c(C)c1 (stereo not given)	-8.3	-0.6	1.4	-0.5	-0.9
COC(=O)c1ccc(N2CCN(S(=O)(=O)c3ccc(Br)cc3)CC2)c([N+](=O)[O-])c1	-2.1	2.5	7.3	-32.7*	0.0
CC(C)CNC(=O)CN1C(=O)NC2(CCCc3ccccc32)C1=O (stereo not given)	-5.7	30.7*	2.7	-16.1	-1.1
O=S(=O)(NCc1c(Cl)cccc1Oc1ccccc1)c1ccc(F)cc1	-4.2	-6.5	28.6	-34.1*	4.4
COc1ccc(OC)c(-c2c3cc(O)c(=O)cc-3oc3cc(O)c(O)cc23)c1	-1.9	24.5	43.8*	-0.1	16.3
Cc1cccc(/C=C2\Sc3ccc(C(=O)N4CCOCC4)cc3N(C)C2=O)c1	5.3	0.4	5.3	-8.7	-0.5
O=Cc1ccc(OC(=O)c2cccnc2)cc1	3.0	-4.4	0.6	16.1	0.7
O=C(COC(=O)c1cccc([N+](=O)[O-])c1)Nc1ccc(Cl)cn1	-13.9	-4.7	2.5	5.3	0.7
COc1ccc(NS(=O)(=O)c2ccc(S(=O)(=O)N3CCOCC3)cc2)cc1	-3.8	1.8	34.1*	-32.8*	1.9
CSCCC(/C(O)=C(\C#N)c1nc2ccccc2[nH]1)N1C(=O)c2ccccc2C1=O (stereo not given)	1.8	4.6	0.7	-30.9*	-0.8
Cc1ccc(C(=O)NCC(c2cccnc2)N2CCc3ccccc3C2)cc1C (stereo not given)	-3.4	1.5	3.3	-31.2*	0.1
Cc1ccc(C(c2sc3nc(-c4ccco4)nn3c2O)N2CCN(c3ccc(F)cc3)CC2)cc1 (stereo not given)	-1.0	6.1	-1.9	x	-0.2
O=C1CCC(C(=O)N2CCCC(C(=O)c3ccc4c5c(cccc35)CC4)C2)=NN1 (stereo not given)	-3.5	-2.4	2.4	-32.8*	1.2
Cc1ccccc1NC(=O)CSc1cn(CC(=O)N2CCCC2)c2ccccc12	-8.9	1.6	0.4	5.4	-0.1
CCN(CC)c1ccc(/C=C/c2cc(-c3ccccc3)c3ccccc3n2)cc1	16.7	27.7	325.3*	-57.3*	88.8*
Cc1cc(C)c(NC(=O)CSc2nc3ccccc3c3nc(-c4ccccc4)nn23)c(C)c1	-2.3	0.5	6.2	-21.4	0.0
NC(=O)c1ccccc1OCC(=O)N1CCCC1c1ccc2c(c1)OCCCO2 (stereo not given)	0.2	0.2	2.2	2.1	-0.3
Cc1ccc(S(=O)(=O)NCC(=O)NC2CCCCCC2)cc1	-0.4	33.5*	1.4	32.0	-0.3
COc1ccc(CN2C3CCC2CC(NC(=O)c2cccc(F)c2)C3)cc1 (stereo not given)	-10.7	-10.4	8.1	-25.5	0.4
COc1cc(/C=C(\C#N)C(=O)c2c[nH]c3ccccc23)cc(OC)c1O	-2.0	-1.1	45.2*	-3.9	19.6
COc1cccc(CNC(=O)c2ccc(C)c(NC3=NC4CS(=O)(=O)CC4S3)c2)c1 (stereo not given)	0.9	1.4	1.8	-32.3*	0.4
Cc1cc(/C=C2\NC(=S)N(C)C2=O)ccc1N1CCCC1	6.8	32.4*	330.8*	-45.2*	141.9*
Cc1nn(-c2ccccc2)c(Cl)c1/C=N/Nc1ccc(Cl)c(C(=O)O)c1	-8.1	-1.0	0.3	8.8	-0.8
COC(=O)c1cn(-c2ccccc2)c(C)c1C(=O)OC	-4.4	6.0	50.4*	4.7	-0.2
Cc1ccc(S(=O)(=O)Nc2cc3c(cc2NCc2ccccc2)n(C)c(=O)n3C)c(C)c1	1.2	0.0	0.1	3.0	-0.9
SMILES	D1 potentiator	TRHR enhancer	D1 agonist	D1 antagonist	TRHR agonist
CCn1ncc(S(=O)(=O)N2CCN(c3cccc(OC)c3)CC2)c1C	-5.2	24.6	3.5	-35.4*	0.1
Nc1c(-c2nc(-c3cccs3)no2)nnn1-c1cccc(Cl)c1	-1.1	1.5	1.7	-13.9	0.4
Cc1nnc(SCc2nc(-c3ccc(Cl)cc3)no2)n1-c1ccc(F)cc1	-2.8	-2.4	22.7	-33.2*	-1.4
CCOC(=O)N1CCc2c(sc(NCc3sccc3C)c2C(=O)Nc2ccccc2OCC)C1	-4.6	25.6	2.5	0.0	-0.3
COc1ccccc1NC(=O)c1c(NC(=O)COc2ccccc2)sc2c1CCCCC2	-1.8	-0.7	0.4	4.1	0.2
O=C(O)CCN1C(=O)C2C3c4ccccc4C(c4ccccc43)[C@@H]2C1=O (stereo not given in full)	2.1	-4.4	3.0	-31.1*	-0.5
COc1ccc(OCC(=O)N(Cc2sccc2C)C2CCS(=O)(=O)C2)cc1 (stereo not given)	-4.5	-1.3	0.3	-72.5*!	-0.2
O=C(NCc1cccnc1)c1ccc(COc2ccc(Cl)cc2)cc1	-5.9	-6.8	13.6	-31.9*	-0.8
CCOc1ccc(NCc2cccn2-c2nnc(N3CCC(C(=O)NCCc4ccc(OCC)c(OCC)c4)CC3)s2)cc1	-6.0	-12.8	-0.3	-13.3	0.1
Cc1ccc(NC(=O)CCc2nc(-c3ccccc3F)no2)c(C)c1	3.0	5.6	4.6	-12.3	-0.6
Nc1c(C(=O)Nc2nccs2)sc2nc(-c3cccs3)cc(C(F)(F)F)c12	-0.3	28.1	115.6*	5.0	-0.7
O=C(COC(=O)CSc1ccc([N+](=O)[O-])cc1)NCCCc1ccccc1	-8.4	-4.6	9.1	-32.7*	-0.3
CCOC(=O)c1c(C)[nH]c(C)c1S(=O)(=O)N1CCC(C(=O)Nc2ccccc2CC)CC1	2.8	1.2	-0.1	-36.9*	-0.3
O=C(NCc1ccc(Cl)cc1)c1cccc(S(=O)(=O)N2CCCC2)c1	-1.3	3.6	-0.3	-39.8*	-0.9
COc1ccc(NC(=O)c2cccc(N3C(=O)C4C5C=CC(C5)C4C3=O)c2)c(OC)c1 (stereo not given)	-2.6	1.5	2.0	-8.4	-0.3
Cc1ccnc(NS(=O)(=O)c2ccc(NC(=O)C3CC=CCC3C(=O)O)cc2)n1 (stereo not given)	0.8	1.1	2.0	-89.2*	0.2
Cc1cc(=O)n2nc(N3CCCC(C(=O)NCCCN4CCc5ccccc5C4)C3)sc2n1 (stereo not given)	-3.1	3.8	5.1	-32.1*	-0.4
COc1ccc2nc(N3CCCC3)c(C#N)cc2c1	-7.3	-1.7	40.9*	-12.3	20.4
COc1ccc(C)cc1NC(=O)C(NS(=O)(=O)c1cccs1)c1ccccc1 (stereo not given)	-1.5	-2.1	-1.9	-35.5*	-1.6
COc1ccc2nc(SCC(=O)Nc3ccc(S(=O)(=O)N4CCCC4)cc3)c(C#N)cc2c1	1.5	-1.0	2.2	8.4	2.0
CN(C)S(=O)(=O)c1cccc(NC(=O)c2cccc(S(=O)(=O)N3CCc4ccccc43)c2)c1	-4.6	1.6	5.4	-57.4*	0.8
Cn1ccnc1C(OC(=O)c1ccc(Cl)cc1)C(F)(F)F (stereo not given)	-4.3	-11.0	2.0	-0.2	-0.2
Cc1ccc(NC(=O)CSCC(=O)Nc2ccc(N3CCOCC3)cc2N2CCOCC2)cc1	2.0	3.3	4.2	1.6	-0.6
C=CCN(CC=C)CC(O)CN(c1cc([N+](=O)[O-])ccc1OC)S(=O)(=O)c1ccccc1 (stereo not given)	-4.3	2.1	2.9	2.3	0.2
Cc1ccc(OCc2nc(-c3cccnc3)no2)cc1C	1.6	0.9	1.0	-17.7	-0.5
